Laboratory results from PubChem BioAssay (NCATS).
Results filed as inconclusive are left out. Calls of active or inactive are those of the source. Calls come from the whole dose curve; as a rule, active = well fitted curve in the direction sought with a large enough effect; inconclusive = small, poorly fitted or top-dose-only effect, or another doubt; inactive = no such curve, though single readings can be large; an effect the other way counts as inactive or inconclusive.

Columns and labels:
HaCat = assay: Cytotoxic Profiling of Annotated Libraries Using Quantitative High-Throughput Screening (AID 1296008); details: Five cell lines viability, CellTiter-Glo ATP luminescence, 48-72 h; max response: stronger effect = lower value; note: nearly all actives have a fitted effect of over 60% in size
Summary of the method: (§1)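 Cells exposed to compounds for 48 or 72 hr at 37 degrees Celsius. Viability read as ATP-coupled luminescence with CellTiter-Glo after 10 min at room temperature.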

KB-3-1 = assay: as above; details: Five cell lines viability, CellTiter-Glo ATP luminescence, 48-72 h; max response: stronger effect = lower value
Summary of the method: as §1

NIH3T3 = assay: as above; details: Five cell lines viability, CellTiter-Glo ATP luminescence, 48-72 h; max response: stronger effect = lower value
Summary of the method: as §1

C33A = assay: Primary qHTS to identify gynecologic anti-cancer compounds using libraries of approved drugs and bioactive compounds (AID 1345084); details: Gynecologic cancer cell panel viability, ATPlite luminescence, 48 h; series mostly up to 57.5 µM; note: nearly all actives have a fitted effect of over 55% in size
Summary of the method: (§2)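 Cell viability after 48 h drug treatment, ATPlite luminescence readout; five doses.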

CAOV3 = assay: as above; details: Gynecologic cancer cell panel viability, ATPlite luminescence, 48 h; series mostly up to 57.5 µM
Summary of the method: as §2

CASKI = assay: as above; details: Gynecologic cancer cell panel viability, ATPlite luminescence, 48 h; series mostly up to 57.5 µM
Summary of the method: as §2

Es-2 = assay: as above; details: Gynecologic cancer cell panel viability, ATPlite luminescence, 48 h; series mostly up to 57.5 µM
Summary of the method: as §2

HeLa = assay: as above; details: Gynecologic cancer cell panel viability, ATPlite luminescence, 48 h; series mostly up to 57.5 µM
Summary of the method: as §2

Hek293T = assay: as above; details: Gynecologic cancer cell panel viability, ATPlite luminescence, 48 h, control line for the selectivity index; series mostly up to 57.5 µM
Summary of the method: as §2

JEG-3 = assay: as above; details: Gynecologic cancer cell panel viability, ATPlite luminescence, 48 h; series mostly up to 57.5 µM
Summary of the method: as §2

OV90 = assay: as above; details: Gynecologic cancer cell panel viability, ATPlite luminescence, 48 h; series mostly up to 57.5 µM
Summary of the method: as §2
% is set by controls: 0 for no effect and ±100 for the full control effect; potency is the fitted concentration of half-maximal effect.

COC(=O)[C@H](O)[C@H]1C(C)(C)[C@H](OC(=O)C(C)C)[C@@]2(O)C(=O)[C@]1(C)C1CC[C@]3(C)C(CC(=O)O[C@H]3c3ccoc3)[C@]13O[C@@H]32 (some centres not stated)
inactive: max response (HaCat) -4.38% | outcome (KB-3-1) | max response (NIH3T3) -25.1% | Potency (C33A) | Potency (CAOV3) | Potency (CASKI) | Potency (Es-2) | Potency (HeLa) | Potency (Hek293T) | Potency (JEG-3) | Potency (OV90)

C=CC(C)(C)C12C=C(OC)C(=O)N3C(C(C)C)C(=O)NC31N(OC)c1ccccc12 (configuration not stated)
inactive: max response (HaCat) -0.498% | outcome (KB-3-1) | max response (NIH3T3) -14.5% | Potency (C33A) | Potency (CAOV3) | Potency (CASKI) | Potency (Es-2) | Potency (HeLa) | Potency (Hek293T) | Potency (JEG-3) | Potency (OV90)

CC(=O)O[C@H]1[C@H](O[C@H]2[C@@H]3C=CO[C@@H](O[C@@H]4O[C@H](CO)[C@@H](O)[C@H](O)[C@H]4O)[C@@H]3[C@@]3(CO)O[C@@H]23)O[C@@H](C)[C@H](OC(=O)/C=C/c2ccccc2)[C@H]1OC(=O)/C=C/c1ccccc1
inactive: max response (HaCat) -13% | outcome (KB-3-1) | max response (NIH3T3) 0.432% | activity change, negative = cytotoxicity (C33A) 1.54% [at 11.6 µM] | activity change, negative = cytotoxicity (CAOV3) 23.2% [at 11.6 µM] | activity change, negative = cytotoxicity (CASKI) 9.13% [at 11.6 µM] | activity change, negative = cytotoxicity (Es-2) 2.44% [at 11.6 µM] | activity change, negative = cytotoxicity (HeLa) -1.93% [at 11.6 µM] | activity change, negative = cytotoxicity (Hek293T) -2.9% [at 11.6 µM] | activity change, negative = cytotoxicity (JEG-3) -3.47% [at 11.6 µM] | activity change, negative = cytotoxicity (OV90) 3.4% [at 11.6 µM]

COc1cccc(C(=O)N2CCN(C(=O)COc3cccc(C)c3)CC2)c1OC
inactive: max response (HaCat) -1.12% | max response (KB-3-1) -10.9% | max response (NIH3T3) -5.08% | Potency (C33A) | Potency (CAOV3) | Potency (CASKI) | Potency (Es-2) | Potency (HeLa) | Potency (Hek293T) | Potency (JEG-3) | Potency (OV90)

CC/C=C\CCO[C@@H]1O[C@H](CO)[C@@H](O)[C@H](O)[C@H]1O
inactive: max response (HaCat) -6.57% | max response (KB-3-1) 3.45% | max response (NIH3T3) -7.98% | Potency (C33A) | Potency (CAOV3) | Potency (CASKI) | Potency (Es-2) | Potency (HeLa) | Potency (Hek293T) | Potency (JEG-3) | Potency (OV90)

COc1ccc(C[C@H](N)C(=O)N[C@@H]2[C@H](O)[C@H](n3cnc4c(N(C)C)ncnc43)O[C@@H]2CO)cc1
active: Potency (HaCat) 1460 nM | Potency (KB-3-1) 731 nM | Potency (NIH3T3) 4610 nM | Potency (C33A) 3160 nM | Potency (CAOV3) 1580 nM | Potency (CASKI) 2240 nM | Potency (Es-2) 2510 nM | Potency (HeLa) 1260 nM | Potency (Hek293T) 2240 nM | Potency (JEG-3) 3550 nM | Potency (OV90) 7940 nM

O=C1Nc2ccccc2C(O)(c2ccccc2)C1O (configuration not stated)
inactive: max response (HaCat) -18.6% | max response (KB-3-1) 2.02% | max response (NIH3T3) -2.57% | Potency (C33A) | Potency (CAOV3) | Potency (CASKI) | Potency (Es-2) | Potency (HeLa) | Potency (Hek293T) | Potency (JEG-3) | Potency (OV90)

OC[C@H]1O[C@@H](O[C@H]2[C@H](OCCc3ccccc3)O[C@H](CO)[C@@H](O)[C@@H]2O)[C@H](O)[C@@H](O)[C@@H]1O
inactive: max response (HaCat) -12% | max response (KB-3-1) 5.74% | max response (NIH3T3) -1.68% | Potency (C33A) | Potency (CAOV3) | Potency (CASKI) | Potency (Es-2) | Potency (HeLa) | Potency (Hek293T) | Potency (JEG-3) | Potency (OV90)

C=C[C@H]1[C@H](O[C@@H]2O[C@H](CO)[C@@H](O)[C@H](O)[C@H]2O)OC=C(C(=O)OC)[C@H]1CCOC(=O)c1cc(O)c(O)c(O)c1
inactive: max response (HaCat) 4.92% | outcome (KB-3-1) | max response (NIH3T3) -1.02% | Potency (C33A) | Potency (CAOV3) | Potency (CASKI) | Potency (Es-2) | Potency (HeLa) | Potency (Hek293T) | Potency (JEG-3) | Potency (OV90)

CC1(C)CC[C@]2(C(=O)O)[C@H](O)C[C@]3(C)C(=CCC4[C@@]5(C)CC[C@H](O[C@@H]6O[C@H](CO[C@@H]7OC[C@H](O)[C@H](O)[C@H]7O[C@@H]7OC[C@@H](O)[C@H](O)[C@H]7O)[C@@H](O)[C@H](O)[C@H]6O[C@@H]6O[C@H](CO)[C@@H](O)[C@H](O)[C@H]6O)C(C)(C)C5CC[C@]43C)[C@@H]2C1 (some centres not stated)
inactive: max response (HaCat) -11.7% | max response (KB-3-1) 4.84% | max response (NIH3T3) -6.3% | activity change, negative = cytotoxicity (C33A) -1.17% [at 11.6 µM] | activity change, negative = cytotoxicity (CAOV3) -15.5% [at 11.6 µM] | activity change, negative = cytotoxicity (CASKI) 15.8% [at 11.6 µM] | activity change, negative = cytotoxicity (Es-2) -1.47% [at 11.6 µM] | activity change, negative = cytotoxicity (HeLa) 4.13% [at 11.6 µM] | activity change, negative = cytotoxicity (Hek293T) 5.35% [at 11.6 µM] | activity change, negative = cytotoxicity (JEG-3) 8.72% [at 11.6 µM] | activity change, negative = cytotoxicity (OV90) 15.1% [at 11.6 µM]

COc1cc2oc(-c3ccc(O)cc3O)cc2c(OC)c1CC=C(C)C
inactive: max response (HaCat) -6.75% | max response (KB-3-1) -1.08% | max response (NIH3T3) 2.22% | Potency (C33A) | Potency (CAOV3) | Potency (CASKI) | Potency (Es-2) | Potency (HeLa) | Potency (Hek293T) | Potency (JEG-3) | Potency (OV90)

C[C@@H]1O[C@@H](OC[C@H]2O[C@@H](OC(CCCCc3ccc(O)cc3)CCc3ccc(O)cc3)[C@H](O)[C@@H](O)[C@@H]2O)[C@H](O)[C@H](O)[C@H]1O (some centres not stated)
inactive: max response (HaCat) -5.01% | outcome (KB-3-1) | max response (NIH3T3) -4.82% | Potency (C33A) | Potency (CAOV3) | Potency (CASKI) | Potency (Es-2) | Potency (HeLa) | Potency (Hek293T) | Potency (JEG-3) | Potency (OV90)
